Assay results from PubChem BioAssay (NCI).
Compounds without any hit were thinned out: in the full panel of roughly 79,000, 15% have a hit. Rule as the data show it: active = growth inhibition above about 70%; inactive = the rest.

Experiments:
[1] = NCI Yeast Anticancer Drug Screen. Data for the rad50 strain (AID 155);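 also: 0% = growth of vehicle-only cultures of the same strain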; conditions: S. cerevisiae rad50 strain growth inhibition; at 50.0 µM; active compounds read high
Outline: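 A DNA repair-deficient yeast mutant serves as the test organism; compound-induced growth inhibition is calculated against vehicle-treated cells.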

[2] = NCI Yeast Anticancer Drug Screen. Data for the mec2-1 strain (AID 157); conditions: S. cerevisiae mec2-1 strain, at 50.0 µM, active compounds read high
Outline: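 Mutant yeast (mec2-1) grown with compound; growth inhibition relative to vehicle control reported.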

[3] = NCI Yeast Anticancer Drug Screen. Data for the sgs1 mgt1 strain (AID 161);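 also: 0% = growth of cultures given vehicle only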; conditions: S. cerevisiae sgs1 mgt1 strain, at 50.0 µM, active compounds read high
Outline: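 Compounds are added to genetically altered yeast, and growth is compared with cultures given vehicle alone to give percent inhibition.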

[4] = NCI Yeast Anticancer Drug Screen. Data for the cln2 rad14 strain (AID 165);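 also: 0% = growth equal to vehicle treated cultures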; conditions: S. cerevisiae cln2 rad14 strain, at 50.0 µM, active compounds read high
Outline: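 Readout is yeast growth inhibition versus vehicle-treated controls, using a strain with cln2 and rad14 alterations exposed to compound.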

[5] = NCI Yeast Anticancer Drug Screen. Data for the bub3 strain (AID 167); conditions: S. cerevisiae bub3 mutant strain, at 50.0 µM, active compounds read high
Outline: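 Inhibition values come from growth of compound-treated mutant yeast normalised to vehicle-treated controls.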

[6] = NCI Yeast Anticancer Drug Screen. Data for the mlh1 rad18 strain (AID 175); conditions: S. cerevisiae mlh1 rad18 strain growth inhibition; at 50.0 µM; active compounds read high
Outline: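 Genetically defined yeast (DNA repair-deficient) exposed to compounds; growth inhibition determined relative to vehicle.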

Measured: growth inhibition

Cn1c(=O)n2n(c1=O)[C@@H](c1ccccc1)[C@H]2c1ccccc1
inactive: [1] 29.8% | [2] -45.4% | [3] -9.85% | [4] -5.85% | [5] 20.2% | [6] -59.3%

NC(N)=NC(N)=Nc1cnccn1
inactive: [1] 13.7% | [2] 6.8% | [3] 2.5% | [4] 15.8% | [5] -10.5% | [6] 15.2%

COC(=O)C(CCC1(C)OCCO1)=[N+]=[N-]
inactive: [1] -7.05% | [2] 0.95% | [3] -15.1% | [4] 2.85% | [5] -19.1% | [6] -16%

CC1(C)CC(NC(=O)C(C)(C)Oc2ccc(Cl)cc2)CC(C)(C)N1
inactive: [1] 32.5% | [2] 6% | [3] 25.9% | [4] -12% | [5] 9.15% | [6] 25.8%

CC(=O)Nc1ccc(NC(=O)Nc2cccc(Cl)c2C)cc1
inactive: [1] 2.75% | [2] -0.35% | [3] 3.05% | [4] 11.7% | [5] 17.4% | [6] 5.3%

CN(C)CC1CCCC(CN(C)C)C1=NOC(=O)c1ccccc1 (stereo unspecified)
inactive: [1] -8.15% | [2] -33.8% | [3] -2.3% | [4] -21.4% | [5] 8.05% | [6] -27.8%

O=C1C(=C(c2ccc([N+](=O)[O-])cc2)N2CCOCC2)C(=O)c2ccccc21
inactive: [1] 8.9% | [2] 0.4% | [3] 6.45% | [4] -30.9% | [5] 1.75% | [6] 10.3%

CCCCCCCCCCCCCCCC(C)O (stereo unspecified)
inactive: [1] -45.8% | [2] -35.8% | [3] -20.1% | [4] -35.6% | [5] -43.5% | [6] -34.8%

COc1cc(C)c2cc(C)cc(C)c2n1
inactive: [1] 3.4% | [2] 6.05% | [3] 1.65% | [4] -17.9% | [5] 3.9% | [6] 7.85%

CC1CCCC(C(O)CC2CC(=O)NC(=O)C2)C1O (stereo unspecified)
inactive: [1] 17.4% | [2] -3.65% | [3] 3.5% | [4] -29.8% | [5] 1.7% | [6] 4.45%

O=C(O)c1cccc(F)n1
inactive: [1] -0.45% | [2] 2.05% | [3] -1.8% | [4] 3.1% | [5] -0.65% | [6] -1.85%

CN(C)CCCNC(=O)Nc1ccc(Cl)cc1
inactive: [1] 8.15% | [2] 8.15% | [3] 0.15% | [4] 11.8% | [5] -0.35% | [6] 12.8%

N#C/C(=C\N1CC(=O)NC1=S)C(N)=O
inactive: [1] -79.8% | [2] -12.6% | [3] -30.9% | [4] -22.1% | [5] -23.2% | [6] -69.5%

C=Cc1ccc(C)[n+](C[Si](C)(C)O[Si](C)(C)C[n+]2cc(C=C)ccc2C)c1
inactive: [1] -18.9% | [2] -11.1% | [3] -26.1% | [4] -4.2% | [5] -10.8% | [6] 9%

N#CC1(Nc2ccc(-c3ccc(NC4(C#N)CCCC4)cc3)cc2)CCCC1
inactive: [1] 40.8% | [2] -16.4% | [3] -36.5% | [4] -40.9% | [5] -2.55% | [6] 21.1%

CC(C)(C)c1cc(C(=O)O)ccc1C(=O)O
inactive: [1] -4.2% | [2] 12.1% | [3] -2.75% | [4] -4.2% | [5] -26.4% | [6] -8.15%

CC(C)(C#N)OC(=O)Nc1cccc(Cl)c1
inactive: [1] 5.55% | [2] -5.6% | [3] 3.75% | [4] -35.1% | [5] -30.6% | [6] -26.8%

N/N=C(\C(=O)Nc1ccc(Cl)cc1Cl)C(c1cnc2ccccc2n1)[N+](=O)[O-] (stereo unspecified)
inactive: [1] 12.5% | [2] -21.9% | [3] -3.6% | [4] -20.6% | [5] -9.45% | [6] 0.45%

O=NC1C2CCC(C2)C1N=O.[Co].[c-]1[c-][c-][cH-][c-]1 (stereo unspecified)
inactive: [1] 9.4% | [2] 6.45% | [3] 4.7% | [4] 20.4% | [5] 13.6% | [6] 27.9%

O=C(NC(=O)c1c(F)cccc1F)Nc1ccc(Br)cc1
inactive: [1] 29.2% | [2] 53.3% | [3] 19.4% | [4] 7.25% | [5] 34.5% | [6] 23.4%

CC1(C)C(C(=O)/C=C2\Nc3ccccc3C2(C)C)=Nc2ccccc21
inactive: [1] -19.5% | [2] -5.65% | [3] -2.05% | [4] -26.7% | [5] -29.4% | [6] -7.85%
